Laboratory results: PubChem BioAssay AID1159580 (chemical genetic matrix, 2015)
Several values for one entry are separate records, joined by “and”; a condition that tells them apart may be missing. Equal entries are not always repeated. In all, about 5,500 compounds went through this assay and about 2,000 (36%) were called active. Inconclusive results (about 18%) are left out. Cut-off read from the data, not from the text of the source: active = normalized growth mostly below about 0.91 (no sharp cut-off); inconclusive = no clear call, values can overlap the other calls; inactive = mostly above about 0.92. The list shows a part of the results.

Assay: chemical genetic growth profiling, strain panel (AID 1159580);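 note: tested at 20 µM; growth read once vehicle control cultures reached saturation at 30 °C; 1 = growth at the plate median or of vehicle wells; lower values mean less growth of the strain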
Conditions: S. cerevisiae deletion strains, growth OD

Measured: normalized growth

CC(C)NC[C@H](O)COc1cccc2ccccc12
inactive: locus YAL021C, strain ccr4, stronger effect = lower value 0.985 | locus YAL026C, strain drs2, stronger effect = lower value 1 | locus YAL030W, strain snc1, stronger effect = lower value 0.986 | locus YBL061C, strain skt5, stronger effect = lower value 0.984 | locus YBR009C, strain hhf1, stronger effect = lower value 0.98 | locus YBR021W, strain FUR4, stronger effect = lower value 0.997 | locus YBR023C, strain chs3, stronger effect = lower value 0.99 | locus YBR171W, strain sec66, stronger effect = lower value 0.989 | locus YBR229C, strain ROT2, stronger effect = lower value 1.01 | locus YBR231C, strain swc5, stronger effect = lower value 0.989 | locus YBR279W, strain paf1, stronger effect = lower value 0.99 | locus YCL011C, strain gbp2, stronger effect = lower value 0.993 | locus YCL016C, strain dcc1, stronger effect = lower value 0.991 | locus YCL029C, strain bik1, stronger effect = lower value 1.02 | locus YCL061C, strain MRC1, stronger effect = lower value 0.994 | locus YCL069W, strain vba3, stronger effect = lower value 0.993 | locus YCR088W, strain abp1, stronger effect = lower value 0.991 | locus YDL005C, strain med2, stronger effect = lower value 0.981 | locus YDL035C, strain GPR1, stronger effect = lower value 0.993 | locus YDL040C, strain nat1, stronger effect = lower value 0.992 | locus YDL074C, strain BRE1, stronger effect = lower value 1.02 | locus YDL101C, strain DUN1, stronger effect = lower value 1.01 | locus YDL134C, strain PPH21, stronger effect = lower value 0.979 | locus YDL185W, strain tfp1, stronger effect = lower value 1.03 | locus YDL192W, strain arf1, stronger effect = lower value 1.02 | locus YDR001C, strain nth1, stronger effect = lower value 0.991 | locus YDR069C, strain doa4, stronger effect = lower value 1 | locus YDR101C, strain arx1, stronger effect = lower value 1 | locus YDR137W, strain rgp1, stronger effect = lower value 1 | locus YDR159W, strain sac3, stronger effect = lower value 0.976 | locus YDR162C, strain NBP2, stronger effect = lower value 1 | locus YDR195W, strain ref2 0.962 | locus YDR297W, strain sur2, stronger effect = lower value 1.01 | locus YDR318W, strain mcm21, stronger effect = lower value 1.02 | locus YDR334W, strain swr1, stronger effect = lower value 0.999 | locus YDR335W, strain msn5, stronger effect = lower value 0.991 | locus YDR388W, stronger effect = lower value 1.02 | locus YDR392W, strain spt3, stronger effect = lower value 0.943 | locus YDR502C, strain sam2, stronger effect = lower value 1 | locus YEL003W, strain gim4, stronger effect = lower value 1 | locus YEL037C, strain rad23, stronger effect = lower value 1.02 | locus YEL061C, strain CIN8 (second series), stronger effect = lower value 0.993 | locus YEL061C, strain CIN8, stronger effect = lower value 1.01 | locus YER015W, strain faa2, stronger effect = lower value 0.969 | locus YER016W, strain bim1, stronger effect = lower value 0.986 | locus YER110C, stronger effect = lower value 1.02 | locus YER111C, strain swi4, stronger effect = lower value 0.986 | locus YER155C, strain BEM2 (second series), stronger effect = lower value 0.98 | locus YER155C, strain BEM2, stronger effect = lower value 1.01 | locus YER167W, strain BCK2, stronger effect = lower value 1 | locus YFR010W, strain ubp6, stronger effect = lower value 1.01 | locus YGL078C, strain dbp3, stronger effect = lower value 1.01 | locus YGL086W, strain mad1, stronger effect = lower value 0.994 | locus YGL167C, strain pmr1, stronger effect = lower value 0.982 | locus YGL173C, strain kem1, stronger effect = lower value 0.993 | locus YGL227W, strain vid30, stronger effect = lower value 0.992 | locus YGL240W, strain doc1, stronger effect = lower value 0.977 | locus YGL248W, strain PDE1, stronger effect = lower value 1.01 | locus YGL253W, strain hxk2, stronger effect = lower value 1 | locus YGR078C, strain PAC10, stronger effect = lower value 1.01 | locus YGR135W, strain pre9, stronger effect = lower value 1.02 | locus YGR252W, strain gcn5, stronger effect = lower value 0.992 | locus YHR013C, strain ard1, stronger effect = lower value 0.953 | locus YHR027C, strain rpn1, stronger effect = lower value 0.988 | locus YHR030C, strain SLT2, stronger effect = lower value 1.01 and 1.06 | locus YHR079C, strain IRE1 (second series), stronger effect = lower value 1.02 | locus YHR079C, strain IRE1, stronger effect = lower value 1.08 | locus YHR094C, strain hxt1, stronger effect = lower value 1.02 | locus YHR129C, strain ARP1, stronger effect = lower value 1.01 | locus YHR142W, strain chs7, stronger effect = lower value 1.01 | locus YHR200W, strain rpn10, stronger effect = lower value 1.02 | locus YIL066C, strain RNR3, stronger effect = lower value 1.01 | locus YIL073C, strain SPO22, stronger effect = lower value 1.04 | locus YIL125W, strain kgd1, stronger effect = lower value 1.02 | locus YIR030C, strain dcg1, stronger effect = lower value 1.03 | locus YJL092W, strain hpr5, stronger effect = lower value 0.993 | locus YJL095W, strain BCK1 (second series), stronger effect = lower value 0.987 | locus YJL095W, strain BCK1, stronger effect = lower value 1.01 and 1.02 | locus YJL115W, strain asf1, stronger effect = lower value 0.987 | locus YJL129C, strain trk1, stronger effect = lower value 1.01 | locus YJL134W, strain LCB3, stronger effect = lower value 1.01 | locus YJL154C, strain vps35, stronger effect = lower value 0.992 | locus YJL164C, strain tpk1, stronger effect = lower value 0.989 | locus YJL166W, strain qcr8, stronger effect = lower value 0.983 | locus YJL168C, strain set2, stronger effect = lower value 1.02 | locus YJL187C, strain SWE1 (second series), stronger effect = lower value 1.01 | locus YJL187C, strain SWE1, stronger effect = lower value 0.984 | locus YJR043C, strain POL32, stronger effect = lower value 1.01
